# Most compounds without a hit are left out; they make up all but 1.6% or so of the library.
# GRP78 ERSR act – inducers of ER stress response in human glioma cells; U87-MG GRP78 promoter luciferase reporter, 16 h; Potency, µM, for the others: at the top dose activation, usual class: activators; 420,000 tested, 0.02% active; active = well fitted activation curve with a large enough effect; inconclusive = small, poorly fitted or top-dose-only effect; inactive = no such curve, though single readings can be large or run the other way; note: potency is the fitted concentration of half-maximal effect; series mostly up to about 76 µM; % of control where 0% means no effect; nearly all actives have a fitted effect of over 35% in size
#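 ERSR induction read as luciferase luminescence (Bright-Glo, 10 min at room temperature) in stably transfected human U87-MG glioma cells exposed to compounds for 16 h, using GRP78 as sensor.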
# gsp antagonist – gsp mutant antagonism | gsp-mutant cells, cAMP HTRF, 30 min | Potency, µM (doses to about 76.9 µM), for inactives: at the top dose activity change, negative = inhibition, actives largely listed as inhibitors | 340,000 tested, 0.4% active; calls by dose curve; cell line not stated here;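 note: intracellular cAMP measured with PDE inhibitor Ro 20-1724 present during compound exposure; potency is the fitted concentration of half-maximal effect; % is set by controls: 0 for no effect and ±100 for the full control effect; nearly all actives have a fitted effect of over 65% in size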
#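 HTRF cAMP read-out (cAMP-d2 plus anti-cAMP antibody-K in lysis buffer, 30 min RT). Before lysis, cells are exposed to compounds with […] for 30 min at 37C in DPBS containing Ca/Mg, BSA and Tween 20.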
# KCNH2 WT inh – blocks the wildtype human KCNH2 potassium channel; U2OS, BacMam KCNH2, thallium flux FluxOr; stronger effect = lower value; activity change, % at 1.84 µM; 340,000 tested, 0.37% active;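 active = maximum activity change below -70%; inconclusive = maximum activity change between -70% and -50%; inactive = maximum activity change above -50%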; note: % is set by controls: 0 for no effect and ±100 for the full control effect
# Target sequence (Q12809 whole entry, looked up): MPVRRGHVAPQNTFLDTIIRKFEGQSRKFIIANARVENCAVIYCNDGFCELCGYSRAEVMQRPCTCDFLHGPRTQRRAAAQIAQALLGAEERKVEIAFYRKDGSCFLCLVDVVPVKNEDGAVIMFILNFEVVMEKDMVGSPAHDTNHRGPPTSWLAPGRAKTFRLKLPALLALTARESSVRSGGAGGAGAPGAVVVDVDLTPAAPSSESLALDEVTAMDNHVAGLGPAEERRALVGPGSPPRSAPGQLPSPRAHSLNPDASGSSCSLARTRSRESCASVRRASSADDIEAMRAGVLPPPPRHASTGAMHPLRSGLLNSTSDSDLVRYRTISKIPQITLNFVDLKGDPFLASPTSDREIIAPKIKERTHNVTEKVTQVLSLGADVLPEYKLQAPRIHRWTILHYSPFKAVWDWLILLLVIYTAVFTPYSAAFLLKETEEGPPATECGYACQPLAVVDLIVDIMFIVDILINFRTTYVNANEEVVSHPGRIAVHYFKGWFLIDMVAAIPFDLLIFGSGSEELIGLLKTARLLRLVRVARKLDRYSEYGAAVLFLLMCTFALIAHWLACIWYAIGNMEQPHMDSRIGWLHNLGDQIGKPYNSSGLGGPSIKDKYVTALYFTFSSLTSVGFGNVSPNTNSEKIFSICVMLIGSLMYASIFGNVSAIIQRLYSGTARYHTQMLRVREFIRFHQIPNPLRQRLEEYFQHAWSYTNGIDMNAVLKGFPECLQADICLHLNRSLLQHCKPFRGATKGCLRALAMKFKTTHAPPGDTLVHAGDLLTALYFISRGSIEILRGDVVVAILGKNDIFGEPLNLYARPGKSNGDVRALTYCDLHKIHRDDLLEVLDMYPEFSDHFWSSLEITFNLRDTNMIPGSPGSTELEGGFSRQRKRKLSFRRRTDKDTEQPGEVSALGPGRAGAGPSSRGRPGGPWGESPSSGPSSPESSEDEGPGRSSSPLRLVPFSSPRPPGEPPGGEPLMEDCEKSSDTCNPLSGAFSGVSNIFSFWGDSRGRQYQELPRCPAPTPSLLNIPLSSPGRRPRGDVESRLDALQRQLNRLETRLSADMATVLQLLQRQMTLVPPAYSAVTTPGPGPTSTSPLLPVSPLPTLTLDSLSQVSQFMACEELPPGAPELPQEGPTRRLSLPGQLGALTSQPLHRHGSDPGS
#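 U2OS cells transduced with wild-type KCNH2 virus are loaded with FluxOr dye for 45 min, and thallium flux is measured in kinetic reads before and after stimulation buffer. Rate constants are normalized to DMSO controls.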
# KCNH2 3.1 inh – inhibitors of human KCNH2 3.1 potassium channel isoform; U2OS KCNH2 3.1, thallium flux FluxOr; stronger effect = lower value; activity change, % (tested at about 1.8 µM); 340,000 tested, 0.95% active; AID 720553;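 active = maximum activity change below -70%; inconclusive = maximum activity change from -70% to -50%; inactive = maximum activity change above -50%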;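 note: thallium influx rate constant from kinetic fluorescence after stimulation buffer; % is set by controls: 0 for no effect and ±100 for the full control effect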
#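 Virally transduced U2OS (3.1 isoform, 4 h infection in dark at RT) → overnight 37 C → FluxOr + Red40 in HBSS/HEPES, 45 min → stimulation buffer, 2 min kinetic read → rate constant vs DMSO controls.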
# Akt phos inh – inhibitors of Akt phosphorylation. Neuro2A IGF-stimulated pAkt S473 HTRF, 20 min; stronger effect = lower value. activity change, % for hits at 50 µM. 360,000 tested, 0.32% active. AID 651550; in the data active = activity change below about -80%; inconclusive = mostly about -51% to -80%; note: % is set by controls: 0 for no effect and ±100 for the full control effect
#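 Neuro2A cells (4,500/well, DMEM with 0.5% FBS) were treated with compound at a single 50 µM final concentration, stimulated with 6 nM IGF for 20 min at 37 °C, and lysed. Phospho-Akt Ser473 was read by HTRF as 665/615 ratio ×10^4.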
# gsp ag – agonists of gsp mutant (McCune-Albright syndrome). gsp mutant cells, cAMP HTRF, 30 min. 340,000 tested, 0.13% active. Potency, µM (doses to about 76.9 µM), for the others: at the top dose activation (cAMP increase), most hits filed as activators; active = well fitted activation curve with a large enough effect; inconclusive = small, poorly fitted or top-dose-only effect, or another doubt; inactive = no such curve, though single readings can be large or run the other way; cell line not stated here;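 note: phosphodiesterase inhibitor Ro 20-1724 added with compounds to block cAMP breakdown; potency is the fitted concentration of half-maximal effect; nearly all actives have a fitted effect of over 60% in size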
#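 Cells stably selected in G418 were plated at 2000/well, grown 16-24 hr, then given compounds in DMSO with the PDE inhibitor […] (300 uM solution added) for 30 min at 37C; cAMP was read by HTRF.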
# * marks the source's active call; other numbers are inactive results; i = inactive; ? = inconclusive; . = not tested or not shown; [ ] = dose if it differs, or a comment.
SMILES,GRP78 ERSR act,gsp antagonist,KCNH2 WT inh,KCNH2 3.1 inh,Akt phos inh,gsp ag
CC(C)NS(=O)(=O)c1cc(F)ccc1CN1C(=O)c2cccnc2C1=O,-2%,-4%,-1,-17,i,13µM*
CCCNCc1cc(Cl)c(OCC)c(Cl)c1,-2%,5%,-7,1,i,29%
C=CCOc1ccc(CNc2ccc(NC(=O)CCC)cc2)cc1OCC,-5%,1%,-1,9,i,3%
Cc1noc(/C=C/N(C)C)c1S(=O)(=O)N(C)Cc1ccc(F)cc1,-1%,-27%,-134*,-199*,i,-26%
O=C1c2ccccc2NC(c2cnc3ccccc3n2)N1O (stereo not given),-7%,-11%,4,7,?,22µM*
CSc1ccc(C(=O)C2CCCN(Cc3cccc4nccnc34)C2)cc1 (stereo not given),1%,3%,?,-108*,i,18%[15.4 µM]
Cc1ccccc1C(=O)N1CC/C(=N/OS(=O)(=O)O)c2ccc(Cl)cc21,-4%,.,.,.,.,.
c1cnc(SCCOc2ccc3c(c2)CCC3)nc1,7%,?,10,7,-117%*,-45%
Cc1cc(-c2ccnc(-n3ncc(C(=O)NCC4CCCO4)c3C3CC3)n2)c(C)s1 (stereo not given),1%,.,.,.,.,.
CCN(CC)C(=O)CSc1nc2c(sc(=S)n2-c2ccccc2)c(=O)n1Cc1ccco1,-4%,-32%,-43,-78*,i,-27%
O=C(Nc1ncc(Cc2ccc(SC(F)F)cc2)s1)c1ccc(OC(F)F)cc1,-4%,16%,4,-82*,i,2%
Cc1cc(C(=O)NCC2CCC3(CCN(Cc4cccc(F)c4F)CC3)O2)n(C)n1 (stereo not given),0%,.,.,.,.,.
CC(C)=C(NC(=O)c1ccccc1)C(=O)NCc1ccccc1,1%,4%,-8,-118*,i,6%
O=C(c1ccc(CSc2nc3ccncc3[nH]2)cc1)N1CCN(c2cccc(Cl)c2)CC1,-8%,35µM*,-3,-9,i,?
CC(=O)c1ccc(N2CCN(CC(O)COC(c3ccccc3)c3ccccc3C)CC2)cc1 (stereo not given),-5%,?,-25,-94*,i,-29%[15.4 µM]
COCc1ccc(C(=O)N2CCOc3ccc(CN4CCN(c5ccc(F)cc5)CC4)cc3C2)o1,-4%,.,.,.,.,.
CC[N+]1(CC(=O)c2ccc(Cl)cc2)CCCCC1,-4%,.,.,.,.,.
Cc1ccsc1C1Cc2c(C(=O)NCc3cccnc3)c(=O)cc(C)n2-c2ccccc2S1 (stereo not given),-3%,.,.,.,.,.
Cc1cccc(NC(=O)c2ccc(-n3cccn3)c([N+](=O)[O-])c2)c1,5%,-8%,-12,-3,-116%*,-44%
Cc1ccc(NC(=O)c2sc3ncnc(N4CCN(c5ccccn5)CC4)c3c2C)c(C)c1,1%,?,-73*,-114*,i,28%
CCS(=O)(=O)c1ccc(-c2csc(-c3ccccc3Cl)n2)c(Cl)c1Cl,0%,11%,-6,-7,-128%*,?
CCCCCCCc1nc2c(=O)n(C)c3ccccc3c2o1,-2%,14%,1,-3,.,5%
CCOC(=O)N1CCN(C(=O)CSCC(=O)Nc2nc(-c3ccc4c(c3)OCO4)cs2)CC1,2%,35µM*,-3,-7,i,-19%
Cc1ccc2c(c1)cc(CN(Cc1ccc3c(c1)OCO3)C(=O)c1cnccn1)c1nnnn12,-4%,3%,0,-96*,i,1%
Cc1nc(N2CCN(c3ccccn3)CC2)c2c(C)c(C(=O)N3CCN(c4ccccc4F)CC3)sc2n1,0%,?,2,-36,i,15%
SMILES,GRP78 ERSR act,gsp antagonist,KCNH2 WT inh,KCNH2 3.1 inh,Akt phos inh,gsp ag
CCOc1ccc(NC(=O)Cn2nnc(-c3ccccc3NC(=O)C3CC3)n2)cc1,-2%,7%,8,-4,-126%*,-16%
CCOC(=O)CCC(=O)OC1C(OC2C(C)C(OC3CC(C)(OC)C(O)C(C)O3)C(C)C(=O)OC(CC)C(C)(O)C(O)C(C)C(=O)C(C)CC2(C)O)OC(C)CC1N(C)C (stereo not given),-3%,.,.,.,.,.
C#CCOc1ccccc1/C=N/NC(=O)c1ccccc1OCc1ccccc1,-2%,13µM*,-1,-4,i,0%
CC(C)Cn1c(N)c(C(=O)CSc2nc3ccccc3n2C)c(=O)n(C)c1=O,-5%,-4%,22,-15,i,2%
O=C(Nc1ccc(Cl)cc1)Nc1ccc(Cl)c(C(F)(F)F)c1,-3%,.,.,.,.,.
COc1cc(=O)n2c(c1C(=O)NCc1ccco1)CCN(C(=O)c1ccc(C)c(C)c1)CC2,-3%,.,.,.,.,.
Cc1cc(-c2ccc(C)c(S(=O)(=O)N3CCN(c4ccc([N+](=O)[O-])cc4)CC3)c2)on1,-3%,1%,-29,-96*,i,14%
O=C(CN1CCN(Cc2ccc3c(c2)OCO3)CC1)Nc1ccc(F)cc1,2%,15%,-15,-84*,i,-14%
CC(=O)c1ccc(-c2ccc(C(=O)N3CCN(c4ccc(F)cc4)CC3)o2)cc1,6%,28µM*,19,?,i,0%
Cc1[nH]c(-c2ccc(F)cc2)cc1C(=O)N1CCN(c2ccc(Cl)cc2)CC1,0%,-5%,.,?,i,17%
COc1cc(=O)n2c(c1C(=O)NC(C)c1ccco1)CCN(Cc1ccccc1Cl)CC2 (stereo not given),-3%,.,.,.,.,.
CCC(=O)Nc1cc(SCCO)cc([N+](=O)[O-])c1,-3%,-1%,7,-9,-88%*,2%
O=S(=O)(Nc1ccc2c3c(cccc13)CC2)c1ccc(F)cc1,8%,-15%,5,-30,i,-3%
COc1ccc2c(c1)C/C(=C\c1ccc(N(C)C)cc1)C2=O,1%,.,.,.,.,.
CN(Cc1ccccc1F)c1nc(-c2cccs2)nc2ccccc12,-3%,11µM*,-8,-20,i,19%[15.4 µM]
CSc1ccccc1C(=O)NCC1Cc2cc(F)cc(-c3cnccn3)c2O1 (stereo not given),-7%,.,.,.,.,.
O=C(NCc1ccccc1)N1CCC(n2cnc3cc(F)ccc32)CC1,-2%,-11%,1,-5,-112%*,-13%

# Bioassay records from PubChem.
